Results filed as inconclusive are left out. Values without a mark were called inactive. Activity calls are given as the source filed them. Unless noted, calls come from the whole dose curve.
Test: Nuclear factor erythroid 2-related factor 2/antioxidant responsive element (Nrf2/ARE) small molecule agonists: qHTS cell viability counter screen in human keratinocytes (AID 1919968; active = well fitted cell-killing curve with a large enough effect in the repeat runs; note: nearly all actives have a fitted effect of over 55% in size)
Settings: KeratinoSens HaCaT ARE cells viability, CellTiter-Fluor, 24 h; series mostly up to 92.4 µM; activity change, negative = cytotoxicity: at the top concentration
In short: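 Viability counter-screen: KeratinoSens reporter cells, DMSO-delivered compounds, 23 h at 37 C, CellTiter-Fluor fluorescence.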
% is set by controls: 0 for no effect and ±100 for the full control effect; potency is the fitted concentration of half-maximal effect.

Row | SMILES | activity change, negative = cytotoxicity | Potency
1 | CCCN1CCC[C@@H]2Cc3[nH]ncc3C[C@H]21 | 0.0869% [at 42.5 µM] | –
2 | C=CC[C@]1(O)CC[C@H]2[C@@H]3CCC4=CC(=O)CCC4=C3C=C[C@@]21C | -2.09% [at 42.5 µM] | –
3 | NP(N)(=O)NC(=O)c1ccc(F)cc1 | -4.01% [at 42.5 µM] | –
4 | COc1ccc(C(=O)c2c(C)n(CCN3CCOCC3)c3ccccc23)cc1 | 6.24% [at 42.5 µM] | –
5 | CCOC(=O)COc1ccc(Cl)cc1Cl | 7.45% | –
6 | CCOc1cccc(C2(N3CCN(c4ccccc4)CC3)CCC(C)CC2)c1 (stereo not given) | -0.134% | –
7 | COP(=O)(OC)Oc1ccc([N+](=O)[O-])cc1 | -7.49% | –
8 | COC(=O)N(C(=O)N1COC2(C(=O)OC)Cc3cc(Cl)ccc3C2=N1)c1ccc(OC(F)(F)F)cc1 (stereo not given) | 13.8% [at 42.5 µM] | –
9 | COc1cc(Cl)c(OC)cc1Cl | 1.81% | –
10 | CC(Cc1ccccc1)NCCn1cnc2c1c(=O)n(C)c(=O)n2C (stereo not given) | -2.13% | –
11 | Cc1cccc(OP(=O)(Oc2cccc(C)c2)Oc2cccc(C)c2)c1 | 5.32% | –
12 | OP(O)c1ccccc1 | 1.49% | –
13 | Oc1ccc2ccc3cccc4ccc1c2c34 | -1.16% | –
14 | ClCc1cccc(Cl)c1 | -6.73% [at 42.5 µM] | –
15 | COP(=S)(OC)Oc1c(Cl)cc(C)cc1Cl | 13.2% | –
16 | CCOP(=S)(OCC)SCS(=O)(=O)CC | -2.55% | –
17 | CCN1CCC2(CC1)COc1cc3c(cc12)N(C(=O)c1ccc(-c2ccc(-c4nnc(C)o4)cc2C)cc1)CC3 | – | 25.2 µM (active)
18 | CN(C)CCc1c[nH]c2cccc(O)c12 | -6.64% | –
19 | COP(N)(=S)Oc1ccccc1C(=O)OC(C)C (stereo not given) | -4.75% | –
20 | N#Cc1c(-c2ccc(Cl)cc2)[nH]c(C(F)(F)F)c1Br | – | 10.9 µM (active)

Row | SMILES | activity change, negative = cytotoxicity | Potency
21 | CNP(=O)(OC)Oc1ccc(C(C)(C)C)cc1Cl (stereo not given) | 0.526% | –
22 | Cc1cccc2sc3nncn3c12 | -1.27% | –
23 | CC1(C)CN=C(NN=C(/C=C/c2ccc(C(F)(F)F)cc2)/C=C/c2ccc(C(F)(F)F)cc2)NC1 | – | 12.2 µM (active)
24 | COc1cc(CC(C)N)c(OC)cc1Br (stereo not given) | 0.113% | –
25 | O=C(CCl)C(Cl)Cl | – | 19.5 µM (active)
26 | CCC1(c2ccccc2)C(=O)NC(=O)NC1=O | 2.25% | –
27 | O=c1[nH]c(Cl)c(Cl)cc1Cl | -3.63% | –
28 | CC(=O)[O][Sn]([c]1ccccc1)([c]1ccccc1)[c]1ccccc1 | – | 0.0486 µM (active)
29 | C=C(Cl)CSC(=S)N(CC)CC | 14.6% | –
30 | ClC(Cl)C(Cl)Cl | -0.403% | –
31 | CC(=O)CCc1ccc2c(c1)OCO2 | 3.55% | –
32 | CN(C)C(=O)Nc1cccc(OC(=O)NC(C)(C)C)c1 | 6.23% | –
33 | CNC(=O)Oc1ccc(N(C)C)c(C)c1 | -6.91% | –
34 | COP(=O)(OC)O/C(=C\Cl)c1cc(Cl)c(Cl)cc1Cl | -13% | –
35 | CC(C)(C)c1ccc(OP(=O)(Oc2ccccc2)Oc2ccccc2)cc1 | 24.4% | –
36 | CC[C@H]1C[C@H]2[C@@H]3CCC4=CC(=O)CC[C@@H]4[C@H]3CC[C@]2(C)[C@H]1O | 10.2% [at 42.5 µM] | –
37 | COC(=O)C(C)N(C(=O)c1ccco1)c1c(C)cccc1C (stereo not given) | -4.45% | –
38 | C#CC1(O)CCCCC1 | 6.2% | –
39 | CSc1ccc(C(=O)C(C)(C)N2CCOCC2)cc1 | 16.1% | –
40 | CCCCc1c(C)nc(NCC)nc1OS(=O)(=O)N(C)C | 10.4% | –

Test: Nuclear factor erythroid 2-related factor 2/antioxidant responsive element (Nrf2/ARE) small molecule agonists: luciferase reporter gene qHTS assay in human keratinocytes (AID 1919969); note: nearly all actives have a fitted effect of over 35% in size
Settings: KeratinoSens HaCaT ARE-luciferase, luminescence, 24 h; series mostly up to 92.4 µM; activity, positive = activation: at the top concentration

Row | SMILES | activity, positive = activation | Potency
41 | CCCN1CCC[C@@H]2Cc3[nH]ncc3C[C@H]21 | 4.17% [at 42.5 µM] | –
42 | C=CC[C@]1(O)CC[C@H]2[C@@H]3CCC4=CC(=O)CCC4=C3C=C[C@@]21C | 2.53% [at 42.5 µM] | –
43 | NP(N)(=O)NC(=O)c1ccc(F)cc1 | 4.15% [at 42.5 µM] | –
44 | COc1ccc(C(=O)c2c(C)n(CCN3CCOCC3)c3ccccc23)cc1 | 3.01% [at 42.5 µM] | –
45 | CCOC(=O)COc1ccc(Cl)cc1Cl | 2.51% | –
46 | CCOc1cccc(C2(N3CCN(c4ccccc4)CC3)CCC(C)CC2)c1 (stereo not given) | -4.35% | –
47 | COP(=O)(OC)Oc1ccc([N+](=O)[O-])cc1 | 0.191% | –
48 | COC(=O)N(C(=O)N1COC2(C(=O)OC)Cc3cc(Cl)ccc3C2=N1)c1ccc(OC(F)(F)F)cc1 (stereo not given) | -5.86% [at 42.5 µM] | –
49 | COc1cc(Cl)c(OC)cc1Cl | 17% | –
50 | CC(Cc1ccccc1)NCCn1cnc2c1c(=O)n(C)c(=O)n2C (stereo not given) | 7.72% | –
51 | Cc1cccc(OP(=O)(Oc2cccc(C)c2)Oc2cccc(C)c2)c1 | 7.38% | –
52 | OP(O)c1ccccc1 | -6.36% | –
53 | Oc1ccc2ccc3cccc4ccc1c2c34 | – | 61.1 µM (active)
54 | ClCc1cccc(Cl)c1 | -0.194% [at 42.5 µM] | –
55 | COP(=S)(OC)Oc1c(Cl)cc(C)cc1Cl | 16.7% | –
56 | CCOP(=S)(OCC)SCS(=O)(=O)CC | 0.175% | –
57 | CCN1CCC2(CC1)COc1cc3c(cc12)N(C(=O)c1ccc(-c2ccc(-c4nnc(C)o4)cc2C)cc1)CC3 | -42.4% | –
58 | CN(C)CCc1c[nH]c2cccc(O)c12 | – | 67.9 µM (active)
59 | COP(N)(=S)Oc1ccccc1C(=O)OC(C)C (stereo not given) | -2.27% | –
60 | N#Cc1c(-c2ccc(Cl)cc2)[nH]c(C(F)(F)F)c1Br | – | 9.69 µM (active)

Row | SMILES | activity, positive = activation | Potency
61 | CNP(=O)(OC)Oc1ccc(C(C)(C)C)cc1Cl (stereo not given) | – | 48.6 µM (active)
62 | Cc1cccc2sc3nncn3c12 | -0.293% | –
63 | CC1(C)CN=C(NN=C(/C=C/c2ccc(C(F)(F)F)cc2)/C=C/c2ccc(C(F)(F)F)cc2)NC1 | -40.5% | –
64 | COc1cc(CC(C)N)c(OC)cc1Br (stereo not given) | 4.63% | –
65 | O=C(CCl)C(Cl)Cl | – | 7.77 µM (active)
66 | CCC1(c2ccccc2)C(=O)NC(=O)NC1=O | -0.112% | –
67 | O=c1[nH]c(Cl)c(Cl)cc1Cl | -0.0208% | –
68 | CC(=O)[O][Sn]([c]1ccccc1)([c]1ccccc1)[c]1ccccc1 | – | 0.0193 µM (active)
69 | C=C(Cl)CSC(=S)N(CC)CC | – | 66.8 µM (active)
70 | ClC(Cl)C(Cl)Cl | -0.31% | –
71 | CC(=O)CCc1ccc2c(c1)OCO2 | 3.23% | –
72 | CN(C)C(=O)Nc1cccc(OC(=O)NC(C)(C)C)c1 | 10.6% | –
73 | CNC(=O)Oc1ccc(N(C)C)c(C)c1 | – | 24.3 µM (active)
74 | COP(=O)(OC)O/C(=C\Cl)c1cc(Cl)c(Cl)cc1Cl | – | 68.6 µM (active)
75 | CC(C)(C)c1ccc(OP(=O)(Oc2ccccc2)Oc2ccccc2)cc1 | 3.46% | –
76 | CC[C@H]1C[C@H]2[C@@H]3CCC4=CC(=O)CC[C@@H]4[C@H]3CC[C@]2(C)[C@H]1O | – | 11.9 µM (active)
77 | COC(=O)C(C)N(C(=O)c1ccco1)c1c(C)cccc1C (stereo not given) | -18.2% | –
78 | C#CC1(O)CCCCC1 | 4.36% | –
79 | CSc1ccc(C(=O)C(C)(C)N2CCOCC2)cc1 | 7.68% | –
80 | CCCCc1c(C)nc(NCC)nc1OS(=O)(=O)N(C)C | 1.14% | –
